Test results taken from PubChem BioAssay AID1159580 (chemical genetic matrix, 2015).
Out of some 5,500 compounds screened, about 2,000 (36%) were called active. Another 18% or so got no clear call; they are omitted. Cut-off read from the data, not from the text of the source: active = normalized growth mostly below about 0.91 (no sharp cut-off); inconclusive = no clear call, values can overlap the other calls; inactive = mostly above about 0.92. Some of the results follow.

Assay: chemical genetic growth profiling, strain panel (AID 1159580);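 note: tested at 20 µM; growth read once vehicle control cultures reached saturation at 30 °C; 1 = growth at the plate median or of vehicle wells; lower values mean less growth of the strain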
Conditions: growth OD

Measured: normalized growth

O=C(O)c1cc(=O)c(O)c2c(O)c(O)ccc2c1
inactive: S. cerevisiae deletion strains, locus YJR075W, strain HOC1, active compounds read low 1.04 | S. cerevisiae deletion strains, locus YKL009W, strain mrt4, active compounds read low 1.04 | S. cerevisiae deletion strains, locus YKL068W, active compounds read low 1.01 | S. cerevisiae deletion strains, locus YKL085W, strain MDH1 (second series), active compounds read low 1.02 | S. cerevisiae deletion strains, locus YKL085W, strain MDH1, active compounds read low 1.02 | S. cerevisiae deletion strains, locus YKL160W, strain elf1, active compounds read low 1.02 | S. cerevisiae deletion strains, locus YKL190W, strain CNB1, active compounds read low 1 | S. cerevisiae deletion strains, locus YKR001C, strain vps1, active compounds read low 1.01 | S. cerevisiae deletion strains, locus YKR026C, strain gcn3, active compounds read low 0.965 | S. cerevisiae deletion strains, locus YKR091W, strain srl3, active compounds read low 0.998 | S. cerevisiae deletion strains, locus YLL001W, strain dnm1, active compounds read low 1 | S. cerevisiae deletion strains, locus YLL026W, active compounds read low 0.992 | S. cerevisiae deletion strains, locus YLL041C, strain sdh2, active compounds read low 0.993 | S. cerevisiae deletion strains, locus YLR027C, strain aat2, active compounds read low 0.998 | S. cerevisiae deletion strains, locus YLR039C, strain RIC1, active compounds read low 1.04 | S. cerevisiae deletion strains, locus YLR058C, strain SHM2, active compounds read low 1.01 | S. cerevisiae deletion strains, locus YLR102C, strain apc9, active compounds read low 1.01 | S. cerevisiae deletion strains, locus YLR113W, strain HOG1, active compounds read low 1 | S. cerevisiae deletion strains, locus YLR221C, strain rsa3, active compounds read low 1.03 | S. cerevisiae deletion strains, locus YLR258W, strain gsy2, active compounds read low 0.993 | S. cerevisiae deletion strains, locus YLR262C, strain YPT6 (second series), active compounds read low 0.942 | S. cerevisiae deletion strains, locus YLR262C, strain YPT6, active compounds read low 0.971 | S. cerevisiae deletion strains, locus YLR268W, strain sec22, active compounds read low 0.987 | S. cerevisiae deletion strains, locus YLR320W, strain mms22, active compounds read low 1 | S. cerevisiae deletion strains, locus YLR330W, strain CHS5, active compounds read low 1 | S. cerevisiae deletion strains, locus YLR342W, strain FKS1 (second series), active compounds read low 1 | S. cerevisiae deletion strains, locus YLR342W, strain FKS1, active compounds read low 0.996 | S. cerevisiae deletion strains, locus YLR357W, strain rsc2, active compounds read low 0.943 | S. cerevisiae deletion strains, locus YLR370C, strain arc18, active compounds read low 0.998 | S. cerevisiae deletion strains, locus YLR371W, strain rom2, active compounds read low 1.03 | S. cerevisiae deletion strains, locus YLR384C, strain iki3, active compounds read low 1.01 | S. cerevisiae deletion strains, locus YLR418C, strain cdc73, active compounds read low 0.946 | S. cerevisiae deletion strains, locus YML016C, strain PPZ1, active compounds read low 0.991 | S. cerevisiae deletion strains, locus YML032C, strain rad52, active compounds read low 1.05 | S. cerevisiae deletion strains, locus YML120C, strain ndi1, active compounds read low 1.01 | S. cerevisiae deletion strains, locus YML124C, strain tub3, active compounds read low 1.01 | S. cerevisiae deletion strains, locus YMR058W, strain fet3, active compounds read low 0.99 | S. cerevisiae deletion strains, locus YMR078C, strain ctf18, active compounds read low 1.03 | S. cerevisiae deletion strains, locus YMR125W, strain sto1, active compounds read low 0.987 | S. cerevisiae deletion strains, locus YMR129W, active compounds read low 1.01 | S. cerevisiae deletion strains, locus YMR205C, strain PFK2, active compounds read low 0.988 | S. cerevisiae deletion strains, locus YMR223W, strain ubp8, active compounds read low 1.05 | S. cerevisiae deletion strains, locus YMR231W, strain pep5, active compounds read low 0.997 | S. cerevisiae deletion strains, locus YMR263W, strain SAP30, active compounds read low 0.999 | S. cerevisiae deletion strains, locus YMR307W, strain GAS1, active compounds read low 1.04 | S. cerevisiae deletion strains, locus YNL067W, strain RPL9B, active compounds read low 1 | S. cerevisiae deletion strains, locus YNL071W, strain lat1, active compounds read low 1 | S. cerevisiae deletion strains, locus YNL128W, strain TEP1, active compounds read low 0.972 | S. cerevisiae deletion strains, locus YNL153C, strain GIM3, active compounds read low 0.98 | S. cerevisiae deletion strains, locus YNL183C, strain NPR1, active compounds read low 0.907 | S. cerevisiae deletion strains, locus YNL209W, strain ssb2, active compounds read low 1 | S. cerevisiae deletion strains, locus YNL233W, strain BNI4, active compounds read low 0.989 | S. cerevisiae deletion strains, locus YNL248C, strain rpa49, active compounds read low 1.04 | S. cerevisiae deletion strains, locus YNL250W, strain rad50, active compounds read low 1.01 | S. cerevisiae deletion strains, locus YNL271C, strain bni1, active compounds read low 0.999 | S. cerevisiae deletion strains, locus YNL298W, strain CLA4, active compounds read low 1.01 | S. cerevisiae deletion strains, locus YNL307C, strain MCK1, active compounds read low 1.04 | S. cerevisiae deletion strains, locus YNL322C, strain KRE1 (second series), active compounds read low 0.981 | S. cerevisiae deletion strains, locus YNL322C, strain KRE1, active compounds read low 1.01 | S. cerevisiae deletion strains, locus YNR049C, strain mso1, active compounds read low 0.993 | S. cerevisiae deletion strains, locus YNR052C, strain pop2, active compounds read low 1.02 | S. cerevisiae deletion strains, locus YOL006C, strain TOP1, active compounds read low 0.984 | S. cerevisiae deletion strains, locus YOL012C, strain htz1 0.622 | S. cerevisiae deletion strains, locus YOL147C, strain pex11, active compounds read low 1.01 | S. cerevisiae deletion strains, locus YOR001W, strain rrp6, active compounds read low 1 | S. cerevisiae deletion strains, locus YOR061W, strain CKA2, active compounds read low 0.995 | S. cerevisiae deletion strains, locus YOR069W, strain VPS5, active compounds read low 1 | S. cerevisiae deletion strains, locus YOR070C, strain gyp1, active compounds read low 1 | S. cerevisiae deletion strains, locus YOR080W, strain dia2, active compounds read low 0.986 | S. cerevisiae deletion strains, locus YOR083W, strain WHI5, active compounds read low 1.02 | S. cerevisiae deletion strains, locus YOR106W, strain vam3, active compounds read low 1.04 | S. cerevisiae deletion strains, locus YOR136W, strain idh2, active compounds read low 1.02 | S. cerevisiae deletion strains, locus YOR144C, strain elg1, active compounds read low 1.01 | S. cerevisiae deletion strains, locus YOR184W, strain ser1, active compounds read low 1.1 | S. cerevisiae deletion strains, locus YOR231W, strain MKK1, active compounds read low 0.987 | S. cerevisiae deletion strains, locus YOR265W, strain rbl2, active compounds read low 0.993 | S. cerevisiae deletion strains, locus YOR270C, strain vph1, active compounds read low 1.01 | S. cerevisiae deletion strains, locus YOR290C, strain snf2, active compounds read low 0.947 | S. cerevisiae deletion strains, locus YOR316C, strain cot1, active compounds read low 1.02 | S. cerevisiae deletion strains, locus YPL051W, strain arl3, active compounds read low 1 | S. cerevisiae deletion strains, locus YPL055C, strain LGE1, active compounds read low 0.964 | S. cerevisiae deletion strains, locus YPL078C, strain atp4, active compounds read low 1.02 | S. cerevisiae deletion strains, locus YPL106C, strain sse1, active compounds read low 0.964 | S. cerevisiae deletion strains, locus YPL240C, strain hsp82, active compounds read low 1 | S. cerevisiae deletion strains, locus YPL241C, strain CIN2, active compounds read low 1.01 | S. cerevisiae deletion strains, locus YPL256C, strain CLN2, active compounds read low 0.968 | S. cerevisiae deletion strains, locus YPR119W, strain clb2, active compounds read low 1.01 | S. cerevisiae deletion strains, locus YPR141C, strain kar3, active compounds read low 1.01 | S. cerevisiae deletion strains, locus YPR163C, strain tif3, active compounds read low 1.02 | S. cerevisiae deletion strains, locus YPR167C, strain met16, active compounds read low 1.01 | S. cerevisiae deletion strains, strain wtn01, active compounds read low 0.998 | S. cerevisiae strains, strain wild type, active compounds read low 1
